The record followed here is PubChem BioAssay.

Values joined by “and” are separate entries in the source; they are usually repeats but may differ in a detail not shown here. Identical values can stand only once. Inconclusive results are not listed. Active and inactive are the calls of the source.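 How the source made its calls, unless noted: active means normalized viability below 100% at a tested concentration; inactive means the rest.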

One may read the viability as a read-out of living cells in per cent, often relative to untreated cells. A word on the AC50: it is the concentration at which the activity in the assay is half-maximal. As a reminder, the IC50 is the concentration at which inhibition is half-maximal.

A short description of test [1]: ovarian cancer cell viability with rucaparib, profiling panel, oncology-focused library, rucaparib conditional (AID 1508598). The following applies: patient-derived ovarian cancer cells, CellTiter-Glo viability, 144 h, stronger effect = lower value.
Test [2] is described as follows: growth inhibition of DIPG glioma cells, dose response, cell-based, SU-DIPG-XVII, MIPE5.0, CellTiter-Glo, qHTS (AID 1347060; cut-off not given, nearly all actives have AC50 up to about 26 µM;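 on AC50: cells exposed to compound for 48 hours before viability readout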). The following applies: SU-DIPG-XVII viability, CellTiter-Glo ATP luminescence. For orientation: ATP-based viability assays read luminescence as a measure of living cells.
Test [3] can be described thus: growth inhibition of DIPG glioma cells, dose response, cell-based, SU-DIPG-XIII, MIPE4.0, CellTiter-Glo, qHTS (AID 1347061; cut-off not given, nearly all actives have AC50 up to about 37 µM;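 further: cells exposed to compound for 48 hours before readout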). To be noted: SU-DIPG-XIII viability, CellTiter-Glo ATP luminescence.
A short description of test [4]: growth inhibition of DIPG glioma cells, dose response, cell-based, JHH-DIPG-1, MIPE4.0, CellTiter-Glo, qHTS (AID 1347062; cut-off not given, nearly all actives have AC50 up to about 27 µM;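 on AC50: cells exposed to compound for two days before readout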). To be noted: JHH-DIPG-1 viability, CellTiter-Glo ATP luminescence.
A short description of test [5]: growth inhibition of DIPG glioma cells, dose response, cell-based, SU-DIPG-IV, MIPE4.0, CellTiter-Glo, qHTS (AID 1347063; cut-off not given, nearly all actives have AC50 up to about 30 µM;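 further: compound exposure lasted 48 hours before the viability readout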). The following applies: SU-DIPG-IV viability, CellTiter-Glo ATP luminescence.
A short description of test [6]: growth inhibition of DIPG glioma cells, dose response, cell-based, SU-DIPG-XIII, MIPE5.0, CellTiter-Glo, qHTS (AID 1347064; cut-off not given, nearly all actives have AC50 up to about 23 µM;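 on AC50: cells exposed to compound for 48 hours before the viability read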). To be noted: SU-DIPG-XIII viability, CellTiter-Glo ATP luminescence.
A short description of test [7]: viability loss in pontine glioma line – cell-based, SU-DIPG-XXV, MIPE5.0, CellTiter-Glo, qHTS, dose response (AID 1347065; cut-off not given, nearly all actives have AC50 up to about 26 µM;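 further: cells exposed to compound for 48 hours before ATP readout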). The following applies: CellTiter-Glo ATP luminescence.
A short description of test [8]: JHH-DIPG-1 glioma cell viability, MIPE5.0 library, CellTiter-Glo luminescence, qHTS (AID 1347067; cut-off not given, nearly all actives have AC50 up to about 26 µM;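 further: cells exposed to compound for 48 hours before readout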). The following applies: JHH-DIPG-1 glioma viability, CellTiter-Glo ATP luminescence.
Test [9] in a line: SU-DIPG-XXV glioma cell viability, MIPE5.0 library, qHTS (AID 1347068; cut-off not given, nearly all actives have IC50 up to about 30 µM;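 on IC50: cells exposed to compound for 48 hours before viability readout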). (Quantitative high-throughput screening tests each substance at several concentrations.)
Test [10] in a line: SU-DIPG-VI glioma cell viability, MIPE4.0 library, CellTiter-Glo luminescence, qHTS (AID 1347066; cut-off not given, nearly all actives have AC50 up to about 30 µM;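 further: cells exposed to compound for 48 hours before readout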). The following applies: CellTiter-Glo ATP luminescence.
A short description of test [11]: sensitizers of A549 cells to miR-34 induction, primary screen, imaging, A549 dox-inducible miR-34, nuclei and caspase counts (AID 1347080;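 active means compounds whose cell count with miR-34 switched on is under 0.7 times the count with it off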). To be noted: A549 miR-34 inducible, Hoechst nuclei count, 48 h.
Test [12] in a line: survival rescue of mitochondrial mutant cells in low glucose, primary screen, MELAS cybrids, Rieske KO mouse fibroblasts, CellTiter-Glo (AID 1508586;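 active means mean z-score across replicates of 1.96 or higher in either the MELAS or the Rieske mutant cell line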;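 further: z relative to plate mean and SD of compound and empty wells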).

For the compound `Nc1ccc(C(=O)Nc2cccc(-c3nc(N4CCOCC4)c4oc5ncccc5c4n3)c2)cn1`, the viability was 112% (inactive) in test [1] (at 0.0195 µM, OCI-C5x cells, without rucaparib); 56.8% (active) in [1] (at 0.0195 µM, OCI-P5x cells, with rucaparib 20 µM, 100% = cells with rucaparib alone); 74.2% (active) in [1] (at 0.0195 µM, OCI-P5x cells, without rucaparib); 122% (inactive) in test [1] (at 0.0781 µM, OCI-C5x cells, with rucaparib 10 µM, 100% = cells with rucaparib alone); 117% (inactive) in test [1] (at 0.0781 µM, OCI-C5x cells, without rucaparib); 114% (inactive) in test [1] (at 0.0781 µM, OCI-P5x cells, with rucaparib 20 µM, 100% = cells with rucaparib alone). Also, the viability in test [1] (at 0.0781 µM, OCI-P5x cells, without rucaparib) is 117% (inactive); in test [1] (at 0.313 µM, OCI-C5x cells, with rucaparib 10 µM, 100% = cells with rucaparib alone) it was 147% (inactive); in test [1] (at 0.313 µM, OCI-C5x cells, without rucaparib), 131% (inactive); in test [1] (at 0.313 µM, OCI-P5x cells, with rucaparib 20 µM, 100% = cells with rucaparib alone) it was 109% (inactive); in test [1] (at 0.313 µM, OCI-P5x cells, without rucaparib), 119% (inactive); in test [1] (at 1.25 µM, OCI-C5x cells, with rucaparib 10 µM, 100% = cells with rucaparib alone) it was 150% (inactive). Besides, the viability in test [1] (at 1.25 µM, OCI-C5x cells, without rucaparib) is 151% (inactive); in [1] (at 1.25 µM, OCI-P5x cells, with rucaparib 20 µM, 100% = cells with rucaparib alone), 111% (inactive); in test [1] (at 1.25 µM, OCI-P5x cells, without rucaparib), 107% (inactive); in [1] (at 5 µM, OCI-C5x cells, with rucaparib 10 µM, 100% = cells with rucaparib alone), 178% (inactive); in test [1] (at 5 µM, OCI-C5x cells, without rucaparib), 138% (inactive); in test [1] (at 5 µM, OCI-P5x cells, with rucaparib 20 µM, 100% = cells with rucaparib alone), 80% (active). For the same compound, the viability in test [1] (at 5 µM, OCI-P5x cells, without rucaparib) was 78.9% (active).
Consider `O=[N+]([O-])c1cn2c(n1)OC[C@@H](OCc1ccc(OC(F)(F)F)cc1)C2`, for which the concentration at half-maximal activity (AC50) in test [2] was 26300 nM (active). The compound was called inactive in test [3], in test [4], in test [5], in test [6], in test [7] and in [8]. In addition, the result in test [9] was inactive.
`Cc1cc(Nc2ncc3c(n2)N(C)C(=O)N(c2cc(NC(=O)c4cccc(C(F)(F)F)c4)ccc2C)C3)n(C)n1`: the AC50 in test [2] was 118 nM (active); in test [3], 1480 nM (active); in test [4] it was 418 nM (active); in test [5], 209 nM (active); in test [6], 105 nM (active); in [7] it was 59 nM (active). The AC50 in test [8] was 263 nM (active). Besides, in test [9], the IC50 is 209 nM (active).
Regarding `CC(=O)O[C@H]1C[C@@H]2CC[C@@H]3[C@H](CC[C@@]4(C)[C@H]3C[C@H]([N+]3(C)CCCCC3)[C@@H]4OC(C)=O)[C@@]2(C)C[C@@H]1[N+]1(C)CCCCC1`, the compound was classed as inactive in test [2], in [3], in test [4], in test [5], in test [6] and in [7]. Besides, the compound was called inactive in [10] and in test [9]. In addition, the fold change was 1.08 (inactive) and 0.979 (inactive) and 0.882 (inactive) in test [11] (stronger effect = lower value, cell number ratio, induced over uninduced); 0.886 and 0.709 and 0.967 in [11] (measured here: relative caspase fold change +Dox/-Dox). Further, the cell count was 10300 and 9210 and 9980 in test [11] (measured here: total cells with miR-34 induction, stronger effect = lower value); 9560 and 9410 and 11300 in test [11] (measured here: total cells without miR-34 induction). The z-score in test [12] (MELAS cybrid survival, CellTiter-Glo 48 h, stronger effect = higher value) was -0.0905 (inactive) and -0.925 (inactive); in test [12] (Rieske KO mouse fibroblast survival, CellTiter-Glo 72 h) it was -1.19 and -0.284.
